High-throughput results from PubChem.
VACV Venus inh – qHTS for Stage-Specific Inhibitors of Vaccinia Orthopoxvirus: Venus Reporter Primary qHTS; Potency, µM (highest dose often 36.5 µM), for the others: at the highest dose activity change, negative = inhibition, most hits filed as inhibitors; Vaccinia virus Venus reporter expression, fluorescence; 330,000 tested, 0.46% active; AID 720580, 2013; calls by dose curve; tested in A549 cells; also: potency is read from the fitted curve at half-maximal effect; nearly all actives have a fitted effect of over 30% in size
TbPYK inhibitor – qHTS of Trypanosoma Brucei Inhibitors. Potency, µM (top dose mostly 76.8 µM), for the others: at the highest dose activity, negative = inhibition, actives largely listed as inhibitors. AID 624173, 2012. 410,000 tested, 0.12% active. pyruvate kinase (Trypanosoma brucei), Q57TT1. TbPYK enzyme, Kinase-Glo Plus ATP luminescence, 45 min; also: potency is read from the fitted curve at half-maximal effect; nearly all actives have a fitted effect of over 50% in size
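T. brucei PYK with substrate was exposed to pin-transferred compounds across a concentration series, then started with 130 uM ADP (final). After 45 min at room temperature, Kinase-Glo Plus luminescence was read, normalized and curve-fitted.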
Vaccinia mCherry – qHTS for Stage-Specific Inhibitors of Vaccinia Orthopoxvirus: mCherry Reporter Primary qHTS; Vaccinia virus mCherry reporter infection, fluorescence; Potency, µM (series often up to 36.5 µM), without a hit: at the highest dose activity change, negative = inhibition, actives largely listed as inhibitors; 310,000 tested, 0.63% active; calls by dose curve; tested in A549 cells; also: potency is read from the fitted curve at half-maximal effect; nearly all actives have a fitted effect of over 35% in size
LmPK inh – qHTS Assay for Inhibitors of Leishmania Mexicana Pyruvate Kinase (LmPK); purified LmPK, Kinase-Glo ATP luminescence, 1 h; Potency, µM (top dose mostly 57.5 µM), for the others: at the highest dose activity change, negative = inhibition, hits mostly inhibitors; 290,000 tested, 0.37% active; AID 1721, 2009; also: potency is read from the fitted curve at half-maximal effect
Target sequence (Q27686 whole entry, looked up): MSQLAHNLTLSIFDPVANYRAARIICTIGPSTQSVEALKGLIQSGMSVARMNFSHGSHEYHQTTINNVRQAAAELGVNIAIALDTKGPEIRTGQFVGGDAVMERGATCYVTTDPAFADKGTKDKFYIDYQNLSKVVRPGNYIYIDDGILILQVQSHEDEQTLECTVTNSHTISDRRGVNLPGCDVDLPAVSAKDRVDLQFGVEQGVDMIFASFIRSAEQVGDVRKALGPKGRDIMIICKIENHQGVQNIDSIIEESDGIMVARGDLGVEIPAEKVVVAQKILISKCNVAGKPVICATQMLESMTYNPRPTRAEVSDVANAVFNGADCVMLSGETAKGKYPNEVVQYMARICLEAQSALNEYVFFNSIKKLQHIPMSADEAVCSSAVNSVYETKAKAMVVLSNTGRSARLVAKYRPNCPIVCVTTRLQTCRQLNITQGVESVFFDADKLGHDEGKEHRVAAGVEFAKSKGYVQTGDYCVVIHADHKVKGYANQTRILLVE
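ATP generated from ADP (0.1 mM) and PEP (0.5 mM) by 0.1 nM LmPK over 1 h at room temperature (pH 7.2 imidazole buffer) was detected by coupled luciferase luminescence. Values were normalized to uninhibited and no-enzyme wells.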
HCMV antiviral – qHTS Assay for inhibitors of the human cytomegalovirus (HCMV); HFF cells, HCMV-luciferase reporter, 72 h; active compounds read low; activity change, negative = inhibition, % at 57.5 µM; 410,000 tested, 4.5% active; AID 1259415, 2018; in the data active = activity change below about -60%; inconclusive = no clear call, values can overlap the other calls; inactive = above about -39%
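Two compound doses tested in HFFs infected with HCMV-luciferase, MOI 1 PFU/cell, 72 h at 37C. Lysate luminescence read with OneGlo; data normalized against buffer-only and 10uM Salinomycin inhibitor controls.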
* = called active by the depositor. Most compounds without a hit are left out; they make up all but 5% or so of the library. Unless noted, calls follow the shape of the dose curve; as a rule, active = well fitted curve in the direction sought with a large enough effect; inconclusive = small, poorly fitted or top-dose-only effect, or another doubt; inactive = no such curve, though single readings can be large; an effect the other way counts as inactive or inconclusive. % is scaled to controls: 0 for no effect and ±100 for the full control effect.

Screening CC[C@@H](O)C[C@H]1CCC[C@@]2(C[C@@H]3OC(=O)/C=C/[C@@](C)(O)[C@@H](O)[C@H](C)[C@@H](O)[C@H](OC4CCC(N(C)C)C(C)O4)[C@@H](O)[C@](C)(O)CCCCC/C=C/[C@@H]4CC(C)(C)O[C@@]4(O)C[C@H](O2)[C@H]3C)O1 (stereo not given in full) returned VACV Venus inh -26%, TbPYK inhibitor 2%, Vaccinia mCherry -7% and HCMV antiviral -97*.
For COc1ccc(CC2NCCC3(O)CCCCC23)cc1 (stereo not given) the results were TbPYK inhibitor -1%, LmPK inh 10% and HCMV antiviral -8.
Screening O=C(c1ccc2c(c1)OCCO2)C1CCN(C(=O)c2ccc(F)c(F)c2)CC1 returned TbPYK inhibitor -1%, LmPK inh 4% and HCMV antiviral -68*.
CCN(CC)S(=O)(=O)c1ccc(NC(=O)c2cnccn2)cc1 was read as TbPYK inhibitor 2%, LmPK inh 4% and HCMV antiviral 3.
`Cc1oc(-c2ccc(Cl)cc2)nc1CN1CCCC(C(=O)NCc2cccnc2)C1` (stereo not given) gave TbPYK inhibitor 4%, LmPK inh 1% and HCMV antiviral -84*.
Cc1ccc(NC(=O)CSc2ccccc2)cc1S(=O)(=O)N1CCOCC1 was read as VACV Venus inh -12%, TbPYK inhibitor 1%, Vaccinia mCherry -21% and HCMV antiviral 3.
Screening CC(=O)C1C(=O)c2c(cccc2[N+](=O)[O-])C1=Nc1ccc(S(N)(=O)=O)cc1 (stereo not given) returned TbPYK inhibitor 0%, LmPK inh 0% and HCMV antiviral -10.
Screening COC(=O)c1[nH]c2c(c1C)C(=O)CC(c1cccs1)C2 (stereo not given) returned VACV Venus inh inconclusive, TbPYK inhibitor -6%, Vaccinia mCherry inconclusive, LmPK inh -1% and HCMV antiviral -76*.
Cc1csc(NC(=O)CSc2nnc(-c3ccoc3C)o2)n1 was read as TbPYK inhibitor 0%, LmPK inh 3% and HCMV antiviral 50.
For Cc1cc(C)c2sc(NC(=O)c3ccc([N+](=O)[O-])o3)nc2c1 the results were VACV Venus inh 11µM*, TbPYK inhibitor -3%, Vaccinia mCherry inconclusive, LmPK inh -3% and HCMV antiviral 38.
`O=C(CSc1n[nH]c(-c2ccccn2)n1)Nc1ccccc1` gave VACV Venus inh -24%, TbPYK inhibitor -3%, Vaccinia mCherry 7.9µM*, LmPK inh -5% and HCMV antiviral -79*.
Screening CCOc1ccc(CNC(=O)Nc2ccc3c(c2)N(C)C(=O)c2ccccc2S3)cc1 returned VACV Venus inh -28%, TbPYK inhibitor 3%, Vaccinia mCherry inconclusive and HCMV antiviral -62*.
For Cn1ncc(S(=O)(=O)Cc2ccccc2)c(Cl)c1=O the results were VACV Venus inh -4%, TbPYK inhibitor -5%, Vaccinia mCherry inactive, LmPK inh 5% and HCMV antiviral 23.
C=C(C)COc1ccc(-c2[nH]ncc2-c2ccccc2OC)c(O)c1 was read as VACV Venus inh inconclusive, TbPYK inhibitor 0%, Vaccinia mCherry -23%, LmPK inh -1% and HCMV antiviral -21.
`CCN(CC)CCNc1nc2c(c(=O)n(C)c(=O)n2C)n1C/C=C(/C)Cl` gave VACV Venus inh -18%, TbPYK inhibitor 0%, Vaccinia mCherry inactive, LmPK inh 0% and HCMV antiviral 5.
Screening O=[N+]([O-])c1ccc(Nc2ccccc2)c2nonc12 returned VACV Venus inh -25%, TbPYK inhibitor -4%, Vaccinia mCherry -29%, LmPK inh -12% and HCMV antiviral inconclusive.
`CC(C)OC12Oc3ccccc3C=C1N1CCC2CC1` (stereo not given) gave VACV Venus inh -6%, TbPYK inhibitor -3%, LmPK inh -2% and HCMV antiviral -5.
